This note sets out measurements from PubChem BioAssay (NCI).

Test in all cases: NCI-60 one-dose screen, 48 h (100 = growth as untreated, 0 = no growth, -100 = all killed)
Common to all, as to details: 10 µM unless noted

The subject of experiment [1] is RPMI-8226 leukemia.
The test system of experiment [2] is OVCAR-8 ovarian.
The subject of experiment [3] is OVCAR-5 ovarian.
Experiment [4] deals with OVCAR-4 ovarian.
Experiment [5] has as its system SK-OV-3 ovarian.
Experiment [6] has as its system IGROV1 ovarian.
Experiment [7] relates to OVCAR-3 ovarian.
The test system of experiment [8] is HS 578T breast.
Experiment [9] relates to NCI/ADR-RES ovarian.
The subject of experiment [10] is T-47D breast.
Experiment [11] has as its system BT-549 breast.
Experiment [12] relates to MDA-MB-435 melanoma.
Experiment [13] deals with SW-620 colon.
Experiment [14] concerns MCF7 breast.
The test system of experiment [15] is HCT-116 colon.
The subject of experiment [16] is HCC-2998 colon.
Experiment [17] concerns KM12 colon.

The panel holds about 83,000 compounds, 20% with a hit somewhere; the sample as a whole holds those more often.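 Results are percent growth after 48 hours of single-concentration exposure. 100 means growth as in untreated cells, lower positive values show inhibition; negative values down to -100 show cell death.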 Unmarked numbers belong to inactive results. The source made the active and inactive calls. How the source made its calls: active means growth percent below 10; inactive means the rest.

As to `CCN1C(=O)N(CC)C2Nn3c(s/c(=C4\C(=O)Nc5ccccc54)c3=O)=NC21` (stereo not drawn), the growth in experiment [1] is 53.2%; in experiment [2] it was 43.6%; in experiment [3], 66.4%; in experiment [4] it was 54.9%; in experiment [5] it was 75.8%; in experiment [6], 52.3%. For the same compound, the growth in [7] was 10.5%; in [8] it was 34.7%; in experiment [9], 73%; in experiment [10], 45.8%; in experiment [11], 65.3%; in [12] it was -51% (active). Also, the growth in experiment [13] is 27.6%; in experiment [14], 29.1%; in [15], 31.8%; in [16] it was 88%; in [17] it was 33%.
`CN1CCN(c2ccc(-c3cnc4c(-c5csc6ccccc56)cnn4c3)cc2)CC1`: the growth in [1] was -16.7% (active); in [2], -29% (active); in experiment [3], 7.38% (active); in [4] it was 11.9%; in experiment [5], 81.1%; in experiment [6], 5.7% (active). The growth was -68.6% (active) in experiment [7]; -28.4% (active) in experiment [8]; -20.8% (active) in [9]; -7.17% (active) in experiment [10]; -39.3% (active) in experiment [11]; -46.1% (active) in experiment [12]. The growth in experiment [13] is -5.95% (active); in experiment [14] it was -22.5% (active); in experiment [15], -23.8% (active); in [16] it was 24.8%; in experiment [17], -3.74% (active).
As for `CCN1C(=O)N(CC)C2Nn3c(s/c(=C4\C(=O)N(CC(C)C)c5ccccc54)c3=O)=NC21` (stereo not drawn), the growth in experiment [1] is 50.6%; in experiment [2] it was 44.7%; in experiment [3] it was 52.5%; in [4], 56.5%; in [5], 56.2%; in experiment [6], 47.9%. Moreover, the growth in experiment [7] is 21.5%; in experiment [8], 40.5%; in experiment [9] it was 11.3%; in [10], 46%; in [11] it was 52.7%; in experiment [12], -45.9% (active). Also, the growth was 35.7% in experiment [13]; 26.1% in experiment [14]; 14.4% in experiment [15]; 76.5% in [16]; 31.9% in [17].
Take `N#Cc1c(-c2ccc(Cl)cc2)nc2c(c(-c3ccccc3)nn2-c2ccccc2)c1-c1ccc(O)cc1`: the growth in experiment [1] was 17.9%; in experiment [2], 49.9%; in experiment [3], 84%; in experiment [4] it was 64.7%; in experiment [5], 96.9%; in experiment [6], 69.8%. For the same compound, the growth in [7] is 48.3%; in experiment [8], 26.5%; in experiment [9], 57.9%; in experiment [10], 55.4%; in [11] it was 62.3%; in experiment [12], 49%. In addition, the growth is 54.4% in experiment [13]; 19.6% in [14]; 14.3% in experiment [15]; 84.9% in experiment [16]; 41% in [17].
Consider `COc1ccc2c(c1OC)C(=O)O[C@H]2[C@H]1c2c(cc3c(c2OC)OCO3)CCN1C`, for which the growth is 107% in experiment [1]; 95.8% in [2]; 96.2% in experiment [3]; 105% in experiment [4]; 111% in [5]; 102% in experiment [6]. Moreover, the growth is 124% in [7]; 96.5% in [8]; 84.7% in experiment [9]; 109% in experiment [10]; 98.3% in experiment [11]; 54.1% in experiment [12]. The growth in experiment [13] was 92.1%; in experiment [14] it was 93.9%; in [15], 92.6%; in experiment [16], 96.6%; in [17], 95.2%.
Regarding `COc1ccc(OC)c(/C=C/C(=O)N/N=C/c2ccc(Cl)cc2)c1`, the growth in experiment [1] is 21.3%; in experiment [2], 21%; in [3] it was 28.4%; in [4], 40.2%; in experiment [5] it was -4.93% (active); in experiment [6] it was 17.9%. The growth was -43.4% (active) in [7]; -1.72% (active) in experiment [8]; 3.82% (active) in [9]; 29.5% in experiment [10]; 63.5% in experiment [11]; -32.4% (active) in [12]. In addition, the growth was 19.9% in experiment [13]; 8.93% (active) in experiment [14]; 5.72% (active) in [15]; 2.34% (active) in [16]; 18% in [17].
As to `O=C(CCCCCCSc1nc(-c2ccccc2)cc(-c2ccccc2)n1)NO`, the growth was 7.64% (active) in [1]; 27.6% in experiment [2]; 38.9% in experiment [3]; 59.1% in experiment [4]; 47.8% in experiment [5]; 36.9% in experiment [6]. In addition, the growth in [7] is 40%; in [8] it was 43.1%; in experiment [9], 0.776% (active); in experiment [10], -11.1% (active); in [11], 30.9%; in [12], 17.3%. Also, the growth in [13] is 8.47% (active); in [14], 16.1%; in experiment [15], 11.6%; in experiment [16], 63.4%; in experiment [17], 50.7%.
As for `NC1CCN(c2nc(Nc3cccc(C(F)(F)F)c3)c3c(=O)[nH]ccc3n2)CC1`, the growth in experiment [1] is -45.4% (active); in experiment [2], -44.7% (active); in [3], 14.9%; in [4] it was -49.7% (active); in experiment [5] it was -76.1% (active); in [6], -46.2% (active). Moreover, the growth in [7] is -72.2% (active); in experiment [8], -24.5% (active); in experiment [9], -30.8% (active); in experiment [10], -73.2% (active); in [11] it was -91.8% (active); in [12], -74.2% (active). Moreover, the growth in experiment [13] is -76.8% (active); in [14] it was -85.8% (active); in [15], -99.5% (active); in experiment [16] it was -85.8% (active); in experiment [17] it was -67.1% (active).
Take `O=c1[nH]c2c(ccc3cnccc32)c2c1CCC2`: the growth in [1] is -31% (active); in experiment [2] it was 13.9%; in experiment [3], -2.64% (active); in experiment [4], 28.3%; in [5], 3.27% (active); in [6], -71% (active). In addition, the growth in experiment [7] is -27% (active); in experiment [8], -21.8% (active); in experiment [9], 7.35% (active); in experiment [10], -7.41% (active); in experiment [11] it was -51.7% (active); in experiment [12], -60.1% (active). The growth in experiment [13] was -11.9% (active); in experiment [14] it was -4.54% (active); in [15], 4.41% (active); in experiment [16] it was -51.8% (active); in experiment [17], -17.9% (active).
